Source: PubChem BioAssay
Pf apPOL block – Pf-apPOL DNA polymerase inhibition | Recombinant Pf-apPOL, molecular beacon fluorescence, 1.5 h | inhibition, % at 10 µM | 210,000 compounds, 0.25% hits | AID 1794808
mHTT CaM bind – disrupts binding of mutant huntingtin to calmodulin | AlphaScreen His-mHTT/GST-CaM binding, luminescence | inhibition, % at 15 µM | P42858 | AID 1671202 | 190,000 compounds, 3.6% hits;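 also: 0% = both proteins with DMSO and 100% = one protein alone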
Numbers without * were called inactive. Only a selection was taken, and hits are over-represented in it overall. Rule as the data show it: active = inhibition above about 50%; inactive = the rest.

Screening O=C1C(=Cc2ccc3c(c2)OCO3)Oc2c1ccc1c2CN(CC2CCCO2)CO1 (stereo not given) returned Pf apPOL block -15.8 and mHTT CaM bind 23.3.
O=C(Cc1cccc(F)c1)N1CCCC(c2ccnc(-c3cccc(F)c3)n2)C1 (stereo not given) was read as Pf apPOL block -1.5 and mHTT CaM bind 6.8.
Nc1nc2ccccc2n1Cc1ccccc1 was read as Pf apPOL block -4.1 and mHTT CaM bind 3.1.
COc1ccc(-c2csc3c(=O)n(CC(=O)N4CCCC4)cnc23)cc1 was read as Pf apPOL block -5.9 and mHTT CaM bind -12.9.
Screening O=S(=O)(Nc1ccc2c(c1)OCCO2)c1ccc2nc(-c3ccccc3)[nH]c2c1 returned Pf apPOL block 4.4 and mHTT CaM bind 19.0.
`O=C(CSc1nc2c(cnn2CCO)c(=O)[nH]1)Nc1ccccc1C(F)(F)F` gave Pf apPOL block 1.5 and mHTT CaM bind -7.5.
`Cn1nc(C(=O)NCc2ccc(F)cc2)c2c1CCN(C(=O)C1CC1)C2` gave Pf apPOL block -7.5 and mHTT CaM bind 28.8.
Screening O=C(NCCN1CCN(C(=O)NC(c2ccccc2)c2ccccc2)CC1)c1ccsc1 returned Pf apPOL block -5.3 and mHTT CaM bind 8.0.
For O=C(NCCc1c[nH]c2ccc(OCc3ccccc3)cc12)c1ccc(Cl)cc1 the results were Pf apPOL block -2.5 and mHTT CaM bind 73.0*.
For Cc1sc(NC(=O)c2nc3ccccc3s2)c(C#N)c1C the results were Pf apPOL block 7.1 and mHTT CaM bind -0.8.
Screening CCCCC(=O)N1CCc2c(c(C(=O)NCc3ccccc3)nn2C)C1 returned Pf apPOL block -9.2 and mHTT CaM bind 0.2.
Screening COc1cc(C2C(C#N)=C(N)OC(C)=C2C(C)=O)c([N+](=O)[O-])cc1OC (stereo not given) returned Pf apPOL block -5.2 and mHTT CaM bind 57.2*.
For CC1Cc2c(NC(=O)c3ccc(Br)o3)nn(C)c2NC1=O (stereo not given) the results were Pf apPOL block -0.1 and mHTT CaM bind 52.5*.
Screening Cc1ccc(C2CC(c3ccccc3)n3nnnc3N2)cc1 (stereo not given) returned Pf apPOL block 1.5 and mHTT CaM bind 9.0.
For O=C(Nc1ccc2c(N3CCOCC3)ncnc2c1)c1cccc(Br)c1 the results were Pf apPOL block -2.8 and mHTT CaM bind 53.6*.
`O=C1/C(=C/c2ccc(O)cc2)SC(=Nc2ccc(O)cc2)N1c1ccc(O)cc1` gave Pf apPOL block 29.2 and mHTT CaM bind 50.0.
For Cn1nc(-c2nc(C3CC3)no2)c2c1CCN(C(=O)Nc1ccccc1)C2 the results were Pf apPOL block 0.2 and mHTT CaM bind 12.0.
Screening CCN(CC)c1ccc(C2Oc3nc(SC)nnc3-c3ccccc3N2C(C)=O)c(OC)c1 (stereo not given) returned Pf apPOL block -10.4 and mHTT CaM bind 59.0*.
`COc1cc(C(C[N+](=O)[O-])c2c(C)[nH]c3ccccc23)cc(OC)c1OC` (stereo not given) gave Pf apPOL block 6.6 and mHTT CaM bind 42.2.
`CC(=O)c1ccc(NC2=C(N3CCCCC3)C(=O)c3ccccc3C2=O)cc1` gave Pf apPOL block -12.5 and mHTT CaM bind 14.0.
O=C(NCCn1ccc2ccccc21)c1c(F)cccc1F was read as Pf apPOL block -0.4 and mHTT CaM bind -2.0.
For c1cc2c(cc1CNc1ccc3c(c1)CCC3)OCO2 the results were Pf apPOL block -3.1 and mHTT CaM bind 72.1*.
`COc1cccc(NC2=C(N3CCOCC3)C(=O)c3ccccc3C2=O)c1` gave Pf apPOL block 14.2 and mHTT CaM bind 37.5.
For O=C(C1CCN(S(=O)(=O)c2cccs2)CC1)N1CCCc2ccccc21 the results were Pf apPOL block 2.7 and mHTT CaM bind -1.7.
For COC(=O)C1CN(Cc2ccc(C)cc2)CCS(=O)(=O)N1Cc1cn(Cc2ccc(F)cc2)nn1 (stereo not given) the results were Pf apPOL block -6.6 and mHTT CaM bind 3.0.
COc1ccc(S(=O)(=O)NCCC2CCN(C(=O)c3ccc(C)cc3)CC2)cc1 was read as Pf apPOL block -1.5 and mHTT CaM bind 48.2.
CN(C)c1ccc(C(=O)N2CCC(CCOc3ccccc3F)CC2)cc1 was read as Pf apPOL block -5.5 and mHTT CaM bind 88.0*.
COc1cc(C(=O)O/N=C2/C=C(C(C)C)C(=O)C=C2C)cc(OC)c1OC was read as Pf apPOL block -3.8 and mHTT CaM bind inactive.
`O=C(Cc1csc(NC(=O)c2cnccn2)n1)NCCc1c[nH]c2ccccc12` gave Pf apPOL block -24.4 and mHTT CaM bind 53.3*.
For CN(C)c1ccc(C=Nc2nc(-c3ccccc3)cs2)cc1 the results were Pf apPOL block -0.6 and mHTT CaM bind 65.0*.
C[C@H]1C(c2cccc(Cl)c2)=NN(c2ccccc2)[C@@H]1CO was read as Pf apPOL block -3.1 and mHTT CaM bind -84.0.
For COc1ccc(C2Oc3c(OC)cccc3C3CC(c4ccc(C)o4)=NN32)cc1OC (stereo not given) the results were Pf apPOL block -21.9 and mHTT CaM bind 51.0*.
For COc1cccc(C2C3=C(NCCN=C3c3ccc(Cl)cc3)C(=O)N2c2ccccc2)c1 (stereo not given) the results were Pf apPOL block 5.0 and mHTT CaM bind 7.0.
For CC1(C)C(C=C(Cl)Cl)C1C(=O)Nc1sc2c(c1C#N)CCC2 (stereo not given) the results were Pf apPOL block -1.2 and mHTT CaM bind 1.4.
Screening CN(C)c1ccc(/C=C/C=N/NC2=NS(=O)(=O)c3ccccc32)cc1 returned mHTT CaM bind active.
Screening CC(C)C(=O)N1CCc2c(c(C(=O)NCc3ccc(Cl)cc3)nn2C)C1 returned Pf apPOL block -5.7 and mHTT CaM bind 70.6*.
`Clc1ccc(Nc2ncnc3c2cnn3-c2ccccc2)cc1Cl` gave Pf apPOL block -1.6 and mHTT CaM bind 1.0.
Screening CCC(=O)NC(c1ccc(OC)cc1)c1ccc2cccnc2c1O (stereo not given) returned Pf apPOL block 3.8 and mHTT CaM bind 100.0*.
`CC12CS(=O)(=O)CC1SC(N)=N2` (stereo not given) gave Pf apPOL block -2.9.
COc1ccc(/C=C/c2nc(=O)c(-c3ccccc3)c(C)o2)cc1 was read as Pf apPOL block 0.7 and mHTT CaM bind 3.0.
For O=C(Nc1nc(-c2ccccn2)cs1)c1ccc(Br)s1 the results were Pf apPOL block -1.4 and mHTT CaM bind 100.0*.
O=C(NCc1ccccc1)N1CCCC2(C1)Nc1ccccc1NC2=NC1CCCC1 (stereo not given) was read as Pf apPOL block -6.2 and mHTT CaM bind 100.1*.
CC(C)(C)C(=O)NC(Nc1ccc([N+](=O)[O-])cc1)C(Cl)(Cl)Cl (stereo not given) was read as Pf apPOL block 16.1 and mHTT CaM bind 12.0.
Screening COc1cc(C2C(C#N)=C(C)NC3=C2C(=O)CC(c2ccccc2)C3)cc(OC)c1OC (stereo not given) returned Pf apPOL block 6.9 and mHTT CaM bind 16.4.
`Cc1oc2ccn(Cc3ccccc3F)c(=O)c2c1C(=O)N1CCCC(C)C1` (stereo not given) gave Pf apPOL block -1.2 and mHTT CaM bind 11.1.
For CC1=NN(c2ccccc2)C(=O)/C1=C/c1ccc(N(C)C)c(Br)c1 the results were Pf apPOL block 3.0 and mHTT CaM bind 65.0*.
Cc1nnc(NC(=O)CSc2nc3c(c(=O)n2Cc2ccccc2)SC(C)C3)s1 (stereo not given) was read as Pf apPOL block 6.0 and mHTT CaM bind 3.0.
